In PubChem BioAssay (EPA / NIEHS):
Calls of active or inactive are those of the source. Rule for the calls: active = hit-call score of the fitted dose curve at least 0.9, where 1 is the maximum; inactive = score below 0.9.

Columns and labels:
[1] = ATG_M_32_CIS: Attagene CIS-FACTORIAL HepG2 Assay for M32 Transcription Factor (Internal Marker) (AID 2282949); conditions: HepG2 Attagene cis-factorial M32 reporter, mRNA; actives raise or lower the signal;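 note: background control marker of the multiplexed CIS panel rather than a real target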
Summary of the method: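 Using DMSO as baseline, bidirectional curve fits were applied to reporter mRNA signals. These came from transiently transfected HepG2 cells exposed for 24 h, with RNA analysed by RT-PCR, FAM primer extension, HpaI digestion and CE.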

[2] = ATG_M_06_CIS: Attagene CIS-FACTORIAL HepG2 Assay for M06 Transcription Factor (Internal Marker) (AID 2282950); conditions: HepG2 Attagene CIS-FACTORIAL M06 internal marker reporter; actives raise or lower the signal
Summary of the method: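 Internal background marker within multiplexed cis-reporter HepG2 system. Cells transiently transfected, dosed 24 h; reporter mRNA measured by RT-PCR, HpaI digestion and capillary electrophoresis. Bidirectional fit relative to DMSO.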

[3] = biological target: Hypoxia-inducible factor 1-alpha (Homo sapiens) (UniProt Q16665); test: ATG_HIF1a_CIS: Attagene CIS-FACTORIAL HepG2 Assay for human Hypoxia Inducible Factor 1 (HIF1A) (AID 2282951); conditions: HepG2 Attagene cis-factorial HIF1a reporter transcription; actives raise or lower the signal
Summary of the method: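 Endogenous-TF cis reporter readout, human HepG2 cells, 24 h incubation; mRNA detected via RT-PCR and capillary electrophoresis fluorescence; DMSO-normalised bidirectional fitting.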

[4] = biological target: Hepatocyte nuclear factor 6 (Homo sapiens) (UniProt Q9UBC0); test: ATG_HNF6_CIS: Attagene CIS-FACTORIAL HepG2 Assay for human Hepatocyte Nuclear Factor 6 (HNF6) (AID 2282952); conditions: HepG2 Attagene cis-factorial HNF6 reporter transcription; actives raise or lower the signal
Summary of the method: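 Endogenous factor activity read in transiently transfected HepG2 via promoter-regulated reporter transcripts. RNA harvested 24 h post-dosing, reverse-transcribed, PCR-amplified, FAM-labelled, HpaI-digested and resolved by capillary electrophoresis; fitted in both directions against DMSO.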

[5] = ATG_MRE_CIS: Attagene CIS-FACTORIAL HepG2 Assay for human Metal Responsive Element (MRE) (AID 2282954); conditions: HepG2 MRE cis-reporter transcription, Attagene multiplex; actives raise or lower the signal
Summary of the method: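 RT-PCR/capillary electrophoresis readout of reporter mRNA, 24 h post-dosing, in HepG2 cells transfected with multiplexed cis-regulated reporter constructs. Gain or loss of signal fitted bidirectionally against DMSO baseline.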

[6] = ATG_PBREM_CIS: Attagene CIS-FACTORIAL HepG2 Assay for human Phenobarbital-responsive Enhancer Module (PBREM) (AID 2282955); conditions: HepG2 PBREM cis-reporter, Attagene multiplexed transcription; actives raise or lower the signal
Summary of the method: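 Readout: reporter mRNA, fluorescent RT-PCR fragments separated by capillary electrophoresis. System: HepG2 transiently transfected with cis-regulated reporter units. Exposure: 24 h. Analysis: bidirectional, DMSO baseline.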

[7] = biological target: Paired box protein Pax-6 (Homo sapiens) (UniProt P26367); test: ATG_Pax6_CIS: Attagene CIS-FACTORIAL HepG2 Assay for human Paired Box 6 (PAX6) (AID 2282956); conditions: HepG2 CIS-FACTORIAL PAX6 reporter transcription, RNA readout; actives raise or lower the signal
Summary of the method: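 DMSO-referenced bidirectional fits of reporter mRNA fluorescence; HepG2 with transient cis-promoter MRTUs, 24 h post-dose, RT-PCR plus capillary electrophoresis detection.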

[8] = ATG_PXRE_CIS: Attagene CIS-FACTORIAL HepG2 Assay for human Pregnane X Receptor Element (PXRE) (AID 2282957); conditions: HepG2 Attagene CIS-FACTORIAL PXRE reporter, mRNA; actives raise or lower the signal
Summary of the method: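 Reporter transcripts under endogenous PXR-responsive cis-regulation quantified from total RNA of transfected HepG2 cells 24 h post-dosing, via RT-PCR with fluorescent primer extension and capillary electrophoresis. Gain or loss of signal fitted against DMSO baseline.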

[9] = ATG_PPRE_CIS: Attagene CIS-FACTORIAL HepG2 Assay for human Peroxisome Proliferator-activated Response Element (PPRE) (AID 2282958); conditions: HepG2 PPRE cis-element reporter, Attagene transcription factor profiling; actives raise or lower the signal
Summary of the method: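 After human HepG2 hepatoma cells were transiently transfected with cis-promoter reporter constructs, they were exposed to test chemicals for 24 hours. Reporter RNA was then reverse-transcribed, PCR-amplified, FAM-labeled, HpaI-digested and quantified by capillary electrophoresis.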

[10] = ATG_RORE_CIS: Attagene CIS-FACTORIAL HepG2 Assay for human RAR-related Orphan Receptor Element (RORE) (AID 2282959); conditions: HepG2 Attagene cis-factorial RORE reporter, mRNA; actives raise or lower the signal
Summary of the method: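 Measured here: transcript induction of a cis-regulated reporter in HepG2 cells transiently transfected via FuGene 6. After 24 h, RNA was processed by RT-PCR and fluorescent capillary electrophoresis; DMSO defined baseline activity.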

[11] = ATG_Sox_CIS: Attagene CIS-FACTORIAL HepG2 Assay for human SRY-box transcription factor (SOX) (AID 2282960); conditions: HepG2 Attagene cis-factorial SOX reporter, mRNA; actives raise or lower the signal
Summary of the method: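 Using transiently transfected HepG2 cells, reporter transcription driven by cis elements was assessed 24 h after dosing. Signal was fluorescence of capillary-separated RT-PCR products, with DMSO defining baseline activity.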

[12] = biological target: Transcription factor Sp1 (Homo sapiens) (UniProt P08047); test: ATG_Sp1_CIS: Attagene CIS-FACTORIAL HepG2 Assay for human Specificity Protein 1 (Sp1) (AID 2282961); conditions: HepG2 Sp1 cis-reporter transcription, actives raise or lower the signal
Summary of the method: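 After transient transfection of HepG2 cells with cis-promoter reporter units and 24 h chemical treatment, reporter transcripts were quantified by RT-PCR and capillary electrophoresis fluorescence. Gain- and loss-of-signal fitted against DMSO.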

[13] = ATG_SREBP_CIS: Attagene CIS-FACTORIAL HepG2 Assay for human Sterol Regulatory Element Binding (SREBP) (AID 2282962); conditions: HepG2 Attagene cis-factorial SREBP reporter, mRNA; actives raise or lower the signal
Summary of the method: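 In this cis-format assay, HepG2 liver cells express reporters controlled by promoter elements responsive to native transcription factors. Exposure lasts 24 h; reporter mRNA fluorescence from capillary electrophoresis gives the signal, fitted bidirectionally against DMSO.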

[14] = biological target: Signal transducer and activator of transcription 3 (Homo sapiens) (UniProt P40763); test: ATG_STAT3_CIS: Attagene CIS-FACTORIAL HepG2 Assay for human Signal Transducer and Activator of Transcription 3 (STAT3) (AID 2282963); conditions: HepG2, Attagene cis-factorial STAT3 reporter transcription; actives raise or lower the signal
Summary of the method: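 Readout: fluorescent reporter mRNA fragments resolved by capillary electrophoresis. Setup: HepG2 transfected with MRTUs reporting endogenous transcription-factor activity, dosed 24 h. Gain or loss of signal fitted bidirectionally against DMSO control.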

[15] = ATG_TA_CIS: Attagene CIS-FACTORIAL HepG2 Assay for human TA Basal Promoter (AID 2282964); conditions: HepG2 Attagene CIS-factorial TA basal promoter reporter; actives raise or lower the signal
Summary of the method: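 HepG2 cells transiently transfected with multiple reporter units under cis promoter elements, reporting endogenous transcription factor activity; this endpoint tracks the TA basal promoter as background control. Reporter mRNA after 24 h dosing measured by RT-PCR/capillary electrophoresis; bidirectional fits versus DMSO.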

[16] = ATG_TCF_b_cat_CIS: Attagene CIS-FACTORIAL HepG2 Assay for human T-Cell-Factor with beta-catenin (TCF/b-cat) (AID 2282965); conditions: HepG2 TCF/beta-catenin cis-reporter transcription, actives raise or lower the signal
Summary of the method: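 HepG2 cells transiently transfected with cis-promoter-driven multiplexed reporter units; reporter mRNA measured 24 h after dosing by RT-PCR, FAM labelling, HpaI digestion and capillary electrophoresis. Bidirectional fitting relative to DMSO baseline.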

[17] = ATG_TGFb_CIS: Attagene CIS-FACTORIAL HepG2 Assay for human Transforming Growth Factor (TGF) (AID 2282967); conditions: HepG2 Attagene CIS TGFb reporter, mRNA transcription; actives raise or lower the signal
Summary of the method: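 HepG2 cells transiently transfected with cis-promoter-driven multiple reporter units measure endogenous TF activity; reporter mRNA quantified at 24 h by RT-PCR, FAM labeling, HpaI digestion and capillary electrophoresis. Bidirectional fit vs DMSO.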

[18] = ATG_VDRE_CIS: Attagene CIS-FACTORIAL HepG2 Assay for human Vitamin D Receptor Element (VDRE) (AID 2282968); conditions: HepG2 VDRE cis-reporter transcription, actives raise or lower the signal
Summary of the method: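 Transient MRTU transfection of HepG2, 24 h compound exposure. Readout: reporter transcripts via RT-PCR and capillary electrophoresis, fluorescence. Bidirectional fit vs DMSO.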

[19] = ATG_TAL_CIS: Attagene CIS-FACTORIAL HepG2 Assay for human TAL Basal Promoter (AID 2282966); conditions: HepG2 Attagene cis-factorial TAL promoter reporter; actives raise or lower the signal;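 note: background control endpoint measuring basal TAL promoter reporter mRNA not a specific factor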
Summary of the method: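 Background-control endpoint: basal TAL promoter reporter transcripts in transiently transfected HepG2, measured 24 h after dosing. Read-out by RT-PCR with fluorescent primer extension and capillary electrophoresis; gain or loss of signal fitted relative to DMSO.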

Measured: AC50

Signal transducer and activator of transcription 3 (Homo sapiens), sequence (P40763 whole entry, looked up, the tested form may be a part): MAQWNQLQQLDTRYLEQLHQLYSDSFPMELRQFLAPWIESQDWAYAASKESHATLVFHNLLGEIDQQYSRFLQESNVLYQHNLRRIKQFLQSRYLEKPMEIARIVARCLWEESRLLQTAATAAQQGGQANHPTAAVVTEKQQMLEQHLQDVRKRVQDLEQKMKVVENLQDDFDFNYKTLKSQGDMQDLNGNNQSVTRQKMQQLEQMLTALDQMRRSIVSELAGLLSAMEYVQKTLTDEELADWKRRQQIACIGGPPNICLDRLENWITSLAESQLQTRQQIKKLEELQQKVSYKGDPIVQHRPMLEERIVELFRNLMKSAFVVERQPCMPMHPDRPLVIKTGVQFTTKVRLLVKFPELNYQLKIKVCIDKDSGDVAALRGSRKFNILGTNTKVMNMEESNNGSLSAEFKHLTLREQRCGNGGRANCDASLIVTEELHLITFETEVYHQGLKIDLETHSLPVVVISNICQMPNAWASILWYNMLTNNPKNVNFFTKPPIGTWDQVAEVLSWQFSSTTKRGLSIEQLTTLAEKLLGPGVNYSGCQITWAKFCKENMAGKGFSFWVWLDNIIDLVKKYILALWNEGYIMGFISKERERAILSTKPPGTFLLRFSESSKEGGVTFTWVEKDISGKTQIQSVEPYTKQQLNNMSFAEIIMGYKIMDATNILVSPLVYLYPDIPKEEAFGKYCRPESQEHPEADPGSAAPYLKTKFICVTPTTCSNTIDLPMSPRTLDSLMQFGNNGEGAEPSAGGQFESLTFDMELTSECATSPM
Hypoxia-inducible factor 1-alpha (Homo sapiens), sequence (Q16665 whole entry, looked up): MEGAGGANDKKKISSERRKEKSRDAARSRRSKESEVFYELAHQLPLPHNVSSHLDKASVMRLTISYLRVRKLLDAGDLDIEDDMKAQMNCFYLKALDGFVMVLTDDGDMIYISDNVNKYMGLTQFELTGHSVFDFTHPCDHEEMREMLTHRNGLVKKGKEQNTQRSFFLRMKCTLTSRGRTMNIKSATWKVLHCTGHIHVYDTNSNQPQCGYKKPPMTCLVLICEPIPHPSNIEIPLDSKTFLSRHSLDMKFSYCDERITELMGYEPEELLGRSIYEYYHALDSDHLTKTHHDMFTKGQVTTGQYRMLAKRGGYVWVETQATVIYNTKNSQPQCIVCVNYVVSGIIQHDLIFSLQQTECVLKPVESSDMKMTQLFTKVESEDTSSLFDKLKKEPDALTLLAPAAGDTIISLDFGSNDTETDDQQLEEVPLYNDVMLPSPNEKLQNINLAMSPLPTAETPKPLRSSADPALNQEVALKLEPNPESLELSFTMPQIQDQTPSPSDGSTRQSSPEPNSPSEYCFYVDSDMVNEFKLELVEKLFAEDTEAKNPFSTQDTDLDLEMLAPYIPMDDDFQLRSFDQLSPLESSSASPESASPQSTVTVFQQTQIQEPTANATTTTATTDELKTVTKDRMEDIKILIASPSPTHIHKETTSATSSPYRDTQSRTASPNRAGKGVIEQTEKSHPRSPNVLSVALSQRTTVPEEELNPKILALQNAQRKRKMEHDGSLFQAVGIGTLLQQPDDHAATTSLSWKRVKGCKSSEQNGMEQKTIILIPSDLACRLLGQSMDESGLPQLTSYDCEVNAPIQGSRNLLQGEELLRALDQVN
Hepatocyte nuclear factor 6 (Homo sapiens), sequence (Q9UBC0 whole entry, looked up): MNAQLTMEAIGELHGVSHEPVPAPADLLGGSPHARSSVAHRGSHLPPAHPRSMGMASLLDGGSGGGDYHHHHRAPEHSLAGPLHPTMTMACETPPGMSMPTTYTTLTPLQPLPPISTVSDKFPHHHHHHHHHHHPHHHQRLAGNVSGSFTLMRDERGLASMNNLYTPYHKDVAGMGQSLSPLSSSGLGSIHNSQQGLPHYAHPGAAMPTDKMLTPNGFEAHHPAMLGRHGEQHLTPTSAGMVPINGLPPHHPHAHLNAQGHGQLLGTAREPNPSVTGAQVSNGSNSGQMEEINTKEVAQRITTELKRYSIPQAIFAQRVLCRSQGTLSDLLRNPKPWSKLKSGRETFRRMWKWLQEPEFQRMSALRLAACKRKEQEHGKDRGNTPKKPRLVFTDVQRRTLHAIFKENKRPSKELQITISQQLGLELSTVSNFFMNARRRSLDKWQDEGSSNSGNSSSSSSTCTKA
Transcription factor Sp1 (Homo sapiens), sequence (P08047 whole entry, looked up): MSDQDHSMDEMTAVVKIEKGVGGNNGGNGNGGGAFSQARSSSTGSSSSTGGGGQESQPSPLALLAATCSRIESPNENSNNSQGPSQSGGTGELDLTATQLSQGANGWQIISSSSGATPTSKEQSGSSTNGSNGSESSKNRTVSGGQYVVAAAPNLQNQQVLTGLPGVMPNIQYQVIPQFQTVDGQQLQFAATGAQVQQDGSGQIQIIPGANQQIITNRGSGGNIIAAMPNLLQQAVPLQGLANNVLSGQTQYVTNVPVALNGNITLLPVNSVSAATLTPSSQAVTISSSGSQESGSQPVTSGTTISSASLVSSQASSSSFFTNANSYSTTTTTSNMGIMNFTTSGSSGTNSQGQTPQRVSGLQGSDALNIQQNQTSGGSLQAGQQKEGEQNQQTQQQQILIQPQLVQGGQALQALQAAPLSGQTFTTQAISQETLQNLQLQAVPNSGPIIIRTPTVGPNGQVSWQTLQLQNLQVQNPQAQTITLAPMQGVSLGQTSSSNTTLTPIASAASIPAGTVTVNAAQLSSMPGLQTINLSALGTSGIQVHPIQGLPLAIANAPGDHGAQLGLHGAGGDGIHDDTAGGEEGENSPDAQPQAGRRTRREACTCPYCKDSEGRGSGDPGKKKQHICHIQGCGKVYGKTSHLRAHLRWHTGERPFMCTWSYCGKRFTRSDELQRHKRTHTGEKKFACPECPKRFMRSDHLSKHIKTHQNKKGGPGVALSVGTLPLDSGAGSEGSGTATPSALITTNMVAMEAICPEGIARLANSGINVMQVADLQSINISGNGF
Paired box protein Pax-6 (Homo sapiens), sequence (P26367 whole entry, looked up): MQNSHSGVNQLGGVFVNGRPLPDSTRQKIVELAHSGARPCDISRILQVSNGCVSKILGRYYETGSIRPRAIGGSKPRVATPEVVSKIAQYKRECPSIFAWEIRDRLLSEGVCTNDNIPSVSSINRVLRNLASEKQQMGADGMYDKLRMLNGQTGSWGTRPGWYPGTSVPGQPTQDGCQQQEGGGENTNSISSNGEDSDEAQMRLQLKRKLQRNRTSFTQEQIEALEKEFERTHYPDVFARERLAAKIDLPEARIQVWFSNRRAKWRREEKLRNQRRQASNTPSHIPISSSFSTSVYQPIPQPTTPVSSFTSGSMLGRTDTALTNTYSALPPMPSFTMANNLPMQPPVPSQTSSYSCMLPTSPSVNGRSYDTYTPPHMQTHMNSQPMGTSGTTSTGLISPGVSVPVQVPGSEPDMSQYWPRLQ

OC(c1ccc(Cl)cc1)(c1ccc(Cl)cc1)c1cccnc1
active: [8] 1.89 µM
inactive: [1] | [2] | [3] | [4] | [5] | [6] | [7] | [9] | [10] | [11] | [12] | [13] | [14] | [15] | [16] | [17] | [18]

OC(Cc1ccccc1Cl)(Cn1[nH]cnc1=S)C1(Cl)CC1 (stereo not drawn)
active: [5] 77.6 µM | [6] 21.7 µM | [8] 4.27 µM | [11] 145 µM | [18] 18 µM
inactive: [1] | [2] | [3] | [4] | [7] | [9] | [10] | [12] | [13] | [14] | [15] | [16] | [19] | [17]

O=C(O)C1(c2ccc3c(c2)OC[C@H](Cc2ccc(-c4ccccc4)cc2)[C@H]3O)CCCC1
inactive: [1] | [2] | [3] | [4] | [6] | [8] | [9] | [10] | [11] | [12] | [14] | [15] | [17] | [18]
active: [5] 2.85 µM | [13] 5.92 µM
